In paper PMC5540273 (PLoS ONE, 2017):

Experiments:
Conditions in all cases: concentration: 1 μM, replicates: in singlicate; n = 1
CDKL2 = test system: CDKL2
CDKL3 = test system: CDKL3
CDKL5 = test system: CDKL5
CHEK1 = test system: CHEK1
CHEK2 = test system: CHEK2
CIT = test system: CIT
CLK1 = test system: CLK1
CLK2 = test system: CLK2
CLK3 = test system: CLK3
CLK4 = test system: CLK4
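Note: KINOMEscan kinase panel screen.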

| Structure (SMILES) | %Inh (CDKL2) [%] | %Inh (CDKL3) [%] | %Inh (CDKL5) [%] | %Inh (CHEK1) [%] | %Inh (CHEK2) [%] | %Inh (CIT) [%] | %Inh (CLK1) [%] | %Inh (CLK2) [%] | %Inh (CLK3) [%] | %Inh (CLK4) [%] |
| --- | --- | --- | --- | --- | --- | --- | --- | --- | --- | --- |
| O=C(c1ccc(-c2cc(-c3c[nH]nc3-c3ccccn3)ccn2)cc1)N1CCCC1 [GW792479] | 24 | 3 | 0 | 0 | 0 | 18 | 0 | 8 | 0 | 0 |
| Cn1ccc2ncnc(Oc3ccc(NC(=O)Nc4cccnc4)c(Cl)c3)c21 | 3 | 13 | 14 | 0 | 9 | 5 | 0 | 5 | 4 | 32 |
| Clc1cccc(-c2nc(Nc3ccncc3)c3ccccc3n2)c1 [GW873004] | 35 | 13 | 3 | 0 | 0 | 57 | 14 | 0 | 35 | 52 |
| Cc1ccc(C)c(NC(=O)NCCNc2ccnc(Nc3ccc(F)cc3)n2)c1 [GSK1379878] | 0 | 0 | 0 | 5 | 0 | 8 | 23 | 0 | 0 | 0 |
| Nc1nc(-c2ccccn2)c(-c2ccnc3ccccc23)s1 [GW548057] | 24 | 0 | 0 | 0 | 46 | 6 | 14 | 16 | 30 | 40 |
| CC(=O)Nc1n[nH]c2ncc(-c3ccccc3)cc12 [SB-548492] | 6 | 0 | 0 | 0 | 1 | 4 | 41 | 19 | 32 | 27 |
| Clc1ccc(-c2cc(-c3c[nH]nc3-c3ccccn3)ccn2)cc1 [GW681251] | 11 | 22 | 0 | 0 | 0 | 4 | 13 | 0 | 4 | 20 |
| O=C(NCCCN1CCCC1=O)c1cnc(NCc2cc(Cl)ccc2Cl)nc1NC1CCNCC1 | 0 | 20 | 0 | 0 | 6 | 0 | 0 | 0 | 0 | 0 |
| COc1ccc(-c2oc3ncnc(N)c3c2-c2ccc(OC)cc2)cc1 [SB-589132] | 2 | 0 | 2 | 0 | 0 | 0 | 29 | 0 | 0 | 0 |
| CCC(CC)(CC)n1cnc2c(N)ncnc21 [SKF-97620] | 0 | 0 | 23 | 0 | 0 | 13 | 0 | 0 | 6 | 16 |
| OCCOCCn1ccc2ncnc(Nc3ccc(Oc4cccc(Cl)c4)c(Cl)c3)c21 | 0 | 5 | 0 | 0 | 0 | 2 | 0 | 0 | 0 | 0 |
| Clc1cc(Nc2ncnc3cc[nH]c23)ccc1OCc1ccccn1 | 0 | 31 | 8 | 14 | 13 | 18 | 13 | 0 | 5 | 7 |
| CC(C)(C)c1ccc(-n2cnc3c(N)ncnc32)cc1 [SKF-97263] | 0 | 0 | 0 | 34 | 0 | 31 | 36 | 20 | 19 | 50 |
| CCCc1ccc(S(=O)(=O)NC2CCN(c3ccnc(Nc4ccc(OC)cc4)n3)C2)cc1 (stereo not drawn) [GSK1379737] | 19 | 0 | 0 | 0 | 15 | 32 | 23 | 0 | 0 | 6 |
| Cl.Cl.c1ccc(-c2cc3ccncc3cc2OC2CCNCC2)cc1 [GSK1122999] | 10 | 0 | 7 | 3 | 0 | 55 | 64 | 32 | 4 | 71 |
| C[C@@H]1CCN(C(=O)CO)C[C@@H]1N(C)c1ncnc2[nH]ccc12 | 2 | 0 | 0 | 0 | 1 | 0 | 3 | 6 | 0 | 0 |
| Fc1ccc(Nc2nccc(-c3c(-c4ccc(Cl)cc4)nn4ncccc34)n2)cc1F [GW829058] | 22 | 21 | 23 | 12 | 1 | 0 | 0 | 10 | 10 | 5 |

| Structure (SMILES) | %Inh (CDKL2) [%] | %Inh (CDKL3) [%] | %Inh (CDKL5) [%] | %Inh (CHEK1) [%] | %Inh (CHEK2) [%] | %Inh (CIT) [%] | %Inh (CLK1) [%] | %Inh (CLK2) [%] | %Inh (CLK3) [%] | %Inh (CLK4) [%] |
| --- | --- | --- | --- | --- | --- | --- | --- | --- | --- | --- |
| COc1cc2ncnc(Nc3ccc(OCc4ccccc4Br)c(Cl)c3)c2cc1OC.Cl [GI261590] | 26 | 2 | 0 | 0 | 47 | 29 | 28 | 0 | 0 | 17 |
| FC(F)(F)c1ccc(-c2cc(-c3c[nH]nc3-c3ccccn3)ccn2)cc1 [GW599550] | 21 | 0 | 0 | 0 | 16 | 37 | 8 | 4 | 5 | 29 |
| Oc1ccc2ncnc(Nc3ccc(OCc4ccccc4)cc3)c2c1 [GI262866] | 0 | 0 | 7 | 8 | 23 | 0 | 37 | 0 | 21 | 19 |
| O=c1cc(N2CCOCC2)nc2n(Cc3cccc(Cl)c3)ccn12 [GSK2296823] | 26 | 0 | 4 | 18 | 0 | 10 | 47 | 1 | 20 | 24 |
| c1ccc(-c2ccc3c(-c4ccnc(Nc5ccc6c(c5)OCCO6)n4)cnn3n2)cc1 [GW818941] | 16 | 0 | 0 | 0 | 0 | 6 | 52 | 42 | 0 | 58 |
| COC(=O)c1cccc(NC(=O)NCCNc2ccnc(Nc3ccc(F)cc3)n2)c1 [GSK1379883] | 5 | 0 | 0 | 0 | 5 | 35 | 15 | 0 | 14 | 42 |
| COC(=O)c1c(-c2ccccc2)c2cc(Cl)ccc2c(=O)n1Cc1ccc(S(C)(=O)=O)cc1 | 0 | 0 | 33 | 0 | 10 | 4 | 3 | 0 | 10 | 10 |
| Nc1nc(-c2cccnc2)c(-c2ccnc3ccccc23)s1 [GW684083] | 20 | 0 | 0 | 0 | 11 | 45 | 14 | 0 | 100 | 38 |
| CS(=O)(=O)CCNCc1ccc(-c2ccc3ncnc(Nc4ccc(OCc5ccccc5)c(Cl)c4)c3c2)o1.Cl [GW574783] | 11 | 0 | 0 | 6 | 0 | 23 | 0 | 0 | 0 | 21 |
| Nc1nc(-c2ccc3c(N)n[nH]c3c2)cc(N2CCCCC2)n1 [GSK2228768] | 0 | 0 | 2 | 0 | 0 | 18 | 29 | 0 | 8 | 19 |
| C[C@H]1CC[C@@H](C(=O)Nc2ccccc2)CN1c1cc(-c2ccc3c(N)n[nH]c3c2)nc(N)n1 [GSK2283293] | 17 | 0 | 0 | 0 | 0 | 32 | 18 | 0 | 0 | 21 |
| COc1ccc(Nc2nccc(N3CCC(NC(=O)c4cccc(NC(C)=O)c4)C3)n2)cc1 (stereo not drawn) [GSK1379732] | 18 | 0 | 0 | 0 | 41 | 43 | 21 | 0 | 0 | 12 |
| CNc1nccc(-c2c(-c3ccc(F)cc3)ncn2CCCN2CCOCC2)n1 [SB-222516] | 6 | 10 | 2 | 0 | 43 | 0 | 4 | 16 | 18 | 3 |
| CC(C)(C)OC(=O)NC1CCCN(c2cc(-c3ccc4c(N)n[nH]c4c3)nc(N)n2)C1 (stereo not drawn) [GSK2286096] | 5 | 0 | 7 | 0 | 0 | 26 | 55 | 27 | 7 | 16 |
| Cc1ccc(NC(=O)c2cccc(C#N)c2)cc1-c1ccc(C(=O)Nc2ccncc2)cc1 [GSK1398463] | 40 | 0 | 11 | 19 | 0 | 47 | 29 | 0 | 23 | 24 |
| COc1cc2c(Nc3cccc(NC(=O)c4ccccc4)c3)ncnc2cc1OCCCN1CCOCC1 [GSK223810] | 3 | 0 | 0 | 0 | 0 | 29 | 10 | 10 | 0 | 16 |
